Shiga toxin inh = Shiga toxin inhibition; Vero cells, Shiga toxin protein synthesis inhibition reporter; inhibition, % at 38.7 µM; hit rate 9.2% among 290,000; AID 2315; in the data active = inhibition mostly above about 28%, no sharp cut-off; inactive = mostly below about 43%; also: 0% is about no effect
NS1 inh = influenza NS1 inhibition; Potency, µM (doses to about 46.1 µM), without a hit: at the highest dose activity, positive = more growth; hit rate 0.4% among 270,000; AID 2326; calls by dose curve; also: potency is read from the fitted curve at half-maximal effect; actives are rising curves; nearly all actives have a fitted effect of over 50% in size
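In this qHTS, NS1 from influenza A is expressed in budding yeast, where it slows growth. Cells are switched from glucose to 2% galactose medium (pH 6.0, -URA), treated with compound, and growth recovery is read at OD600.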
Pf growth 48h = P. falciparum growth inhibition at 48 hours (one generation); AID 504832; P. falciparum luciferase growth in erythrocytes, 48 h; hit rate 5.9% among 310,000; Potency, µM (top dose mostly 28.7 µM), for inactives: top-dose activity change, negative = inhibition, actives largely listed as inhibitors; also: potency is read from the fitted curve at half-maximal effect; % is scaled to controls: 0 for no effect and ±100 for the full control effect
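A one-generation exposure of luciferase-tagged malaria parasites in RPMI 1640/Albumax erythrocyte culture, 37 C and 5% CO2. Inhibition is inferred from decreased luminescence after adding detection reagent.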
Pf growth 96h = inhibits malaria parasite growth, 96 h; P. falciparum luciferase reporter growth, 96 h; Potency, µM (doses to about 28.7 µM), inactives show at the highest dose activity change, negative = inhibition, hits mostly inhibitors; hit rate 6.9% among 320,000; AID 504834; also: potency is read from the fitted curve at half-maximal effect; % is scaled to controls: 0 for no effect and ±100 for the full control effect
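P. falciparum expressing integrated firefly luciferase, in erythrocytes at 2% hematocrit, 0.05% parasitemia, incubated with compounds 96 h at 37 C, 5% CO2. Growth inhibition read as loss of luminescence; two-generation exposure targets delayed-death apicoplast inhibitors.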
CHX counter = affects cycloheximide protein synthesis inhibition readout, counter-screen; hit rate 12% among 300,000; max response, %; cell reporter, cycloheximide protein synthesis inhibition counterscreen; in the data active = max response mostly above about 13%, no sharp cut-off; inactive = mostly below about 14%; also: read at 38.3 µM for the half of the compounds with a filed dose; 0% is about no effect
* hit, by the source's call; i = inactive; ? = inconclusive; nt = no result given; [ ] = dose if it differs, or a comment. A selection: hits, their analogues and other compounds. The true share with any hit is near 21%. Unless noted, calls follow the shape of the dose curve; as a rule, active = well fitted inhibition curve with a large enough effect; inconclusive = small, poorly fitted or top-dose-only effect, or another doubt; inactive = no such curve, though single readings can be large or run the other way.

SMILES	Shiga toxin inh	NS1 inh	Pf growth 48h	Pf growth 96h	CHX counter
COc1ccc(OC)c(NC(=O)c2cc(S(=O)(=O)NCc3ccco3)ccc2F)c1	58*	-32%	0%	1.2µM*	47*
Cc1ccc(C)c(NS(=O)(=O)c2ccccc2C)c1	-4	-18%	6%	-11%	-2
CCOC(=O)C(=O)/C(=C\N(C)C)c1onc(-c2c(Cl)cccc2Cl)c1C(=O)OC	-4	13%	?	6%	2
COc1ccc(NC(=O)CN(C)C(=O)CCCc2c[nH]c3ccccc23)cc1	nt	nt	?	10µM*	nt
CN1CCN(/N=C/c2ccc(-c3ccccc3)cc2)CC1	63*	nt	80%	29%	49*
COc1ccccc1CNC(=O)COC(=O)c1cccc(S(=O)(=O)N2CCCC2)c1	-4	11%	21%	0%	10
COc1ccccc1C1c2ccc3ccccc3c2Oc2ncn(CCCO)c(=N)c21 (configuration not stated)	-19	-2%	7.4µM*	2.6µM*	-8
COc1ccc(N(CC(=O)Nc2ccc(C(N)=O)cc2)S(=O)(=O)c2ccc(C)c([N+](=O)[O-])c2)cc1	12	3%	-9%	245%	1
COc1ccc(C(=S)Nc2ccc(C)cc2)cc1	79*	-3%	120%	i	51*
CCOc1ccc(CCNC(=O)COC(=O)/C=C/c2ccccc2OC)cc1OCC	nt	nt	-2%	?	nt
C[C@H](N)c1nnc(SCC(N)=O)o1	-6	4%	6%	23%	1
CCC(=O)N1CCc2cc(S(=O)(=O)CCC(=O)N3CCN(c4ccccc4)CC3)ccc21	-1	-1%	?	9%	5
Nc1ccc(N=Nc2ccccc2)c2cccnc12	90*	10%	50%	14%	48*
Cc1ccc(S(=O)(=O)N2CCCCC2)cc1NC(=O)CN1CC=C(c2ccccc2)CC1	-6	14%	?	10µM*	-4
COc1ccc(NC(=O)CSc2ccccc2)cn1	49*	nt	40%	65%	27*
CCc1ccc2oc(-c3cccc(N)c3)nc2c1	29	-66%	346%	i	23
Cc1ccc(OCC(=O)N(C)CC(=O)Nc2ccc(Cl)c(C(F)(F)F)c2)c([N+](=O)[O-])n1	nt	nt	5%	14%	nt
COc1ccc(-c2ccn(-c3cccc(F)n3)n2)cc1	98*	15%	-13%	-43%	48*
CCN(CC)C(=O)c1ccc(NC(=O)c2cccc(F)c2)cc1	72	-12%	nt	95%	35*
Cc1nnnn1/C(=C\c1ccccc1)C(=O)OCC(=O)N(C)C1CCS(=O)(=O)C1 (configuration not stated)	4	nt	?	-28%	-3
COC(=O)CSc1nc(-c2ccccc2)cc(-c2ccco2)c1C#N	83*	4%	52%	?	41*
CCCC(=O)N1CCc2cc(OC)c(OC)cc2C1COc1ccccc1OC (configuration not stated)	2	-4%	?	-13%	-7
O=C(Nc1ccccc1)C1CC2CCCC(C1)C2=O (configuration not stated)	-3	-2%	10%	3.7µM*	9
CC(CC(=O)NCc1ccc(F)cc1)c1ccccc1 (configuration not stated)	-5	-2%	11%	2%	9
CC(=O)N(/N=C1\Sc2ccccc2C1=O)c1ccc(C)cc1C	121*	4%	-17%	i	59*
SMILES	Shiga toxin inh	NS1 inh	Pf growth 48h	Pf growth 96h	CHX counter
O=C(CCC(=O)NC1CCCCC1)Nc1cccnc1	-2	5%	-6%	0%	1
CCOC(=O)c1sc(=S)n(Cc2ccccc2)c1C	5	-9%	-15%	-15%	1
Cc1cccc(C)c1NC(=O)CSc1nnc(NC(=O)c2ccccc2C(=O)O)s1	2	-2%	0%	?	-2
CCc1nnc(NC(=O)c2ccc3ncsc3c2)s1	47*	5%	12%	38%	18*
CC(=O)[C@H]1CC[C@H]2C3CC=C4C[C@@H](O)CC[C@]4(C)C3CC[C@]12C (some centres not stated)	nt	nt	-3%	4%	nt
O=c1[nH]c(Cc2cccs2)nc2scc(-c3ccc(Cl)cc3)c12	15	-4%	?	11%	9
CCOCCCNC(=O)CN1CCN(Cc2ccc(Cl)cc2)C1=O	-4	5%	0%	19%	-2
COc1cccc(C(CC(=O)Nc2cccc3ccccc23)NC(=O)c2ccccc2)c1 (configuration not stated)	-5	-2%	?	?	4
O=C(COC(=O)CNC(=O)c1ccccc1)Nc1nc(-c2ccccc2)cs1	40	2%	69%	-39%	25*
COc1ccc([N+](=O)[O-])cc1/C=N/NC(=O)c1nonc1N	-16	6%	2%	23%	3
CC1Cc2ccccc2N1C(=S)Nc1ccc(S(N)(=O)=O)cc1 (configuration not stated)	14	-43%	4%	-12%	-1
COc1ccc(C(C)=O)c(Oc2ccc(S(=O)(=O)N3CCOCC3)cn2)c1	nt	nt	8.3µM*	?	nt
c1ccc(Cn2c(-c3ccccc3)c[n+]3c2SCCC3)cc1	-11	4%	1µM*	?	-1
COc1ccc(CCNC(=O)CSc2cc(=O)[nH]c(N)n2)cc1OC	19	5%	4%	12µM*	2
S=C(NCCCCc1ccccc1)NCc1ccccc1	-2	-104%	10%	?	-3
CCCN(CCC)C(=O)CCSCCC(=O)N(CCC)CCC	-2	-3%	14%	-8%	-1
CC(=O)c1cnc2nc(C(F)(F)F)nn2c1C	-12	?	0%	4%	-3
O=C(NO)c1ccc(C(=O)N(C2CCCCC2)C2CCCCC2)cc1	32	-99%	3.3µM*	6%	-3
COc1ccc(C(=O)Nc2ccc3c(c2)C(=O)c2ccccc2C3=O)cc1OC	22	20%	24%	0%	31*
CNS(=O)(=O)c1ccc(NC(=O)c2ccccn2)cc1	23*	-5%	147%	191%	63*
CNc1nnc(-c2ccc(N(C)C)cc2)s1	19	-3%	129%	-16%	18*
CCN(CC)S(=O)(=O)c1ccc(/C=C/C(=O)OCC#N)cc1	-10	nt	-2%	1%	-3
O=C1N(c2ccccc2)c2ccccc2C1(Cc1ccncc1)Cc1ccncc1	-7	-15%	?	?	-7
CCOC(=O)c1ccc(NC(=O)Nc2ccc(F)cc2)cc1	30	-95%	nt	13µM*	21*
C=CCOC(=O)C1=C[C@@H](c2ccc(C(F)(F)F)cc2)[C@H](CCCO)[C@@H](OCC)O1	-1	7%	1.2µM*	2.1µM*	0
Cc1ccc(-c2onc3ccc(C4OCCO4)cc23)cc1	71*	nt	319%	?	14*

Assay outcomes from PubChem.
